The list is not random: actives were taken first. Their share in the collection is about 1.2%.
FH mod = Identification of activators of human fumarate hydratase by quantitative high-throughput screening | FH coupled MDH/diaphorase resazurin fluorescence, 15 min | 0.22% of 54,000 active | Potency, µM (top dose mostly 79.9 µM), actives largely listed as inhibitors | AID 1347055, 2019; note: the screen sought activators but most active calls are inhibition curves; nearly all actives have a fitted effect of over 45% in size
Target sequence (P07954 whole entry, looked up): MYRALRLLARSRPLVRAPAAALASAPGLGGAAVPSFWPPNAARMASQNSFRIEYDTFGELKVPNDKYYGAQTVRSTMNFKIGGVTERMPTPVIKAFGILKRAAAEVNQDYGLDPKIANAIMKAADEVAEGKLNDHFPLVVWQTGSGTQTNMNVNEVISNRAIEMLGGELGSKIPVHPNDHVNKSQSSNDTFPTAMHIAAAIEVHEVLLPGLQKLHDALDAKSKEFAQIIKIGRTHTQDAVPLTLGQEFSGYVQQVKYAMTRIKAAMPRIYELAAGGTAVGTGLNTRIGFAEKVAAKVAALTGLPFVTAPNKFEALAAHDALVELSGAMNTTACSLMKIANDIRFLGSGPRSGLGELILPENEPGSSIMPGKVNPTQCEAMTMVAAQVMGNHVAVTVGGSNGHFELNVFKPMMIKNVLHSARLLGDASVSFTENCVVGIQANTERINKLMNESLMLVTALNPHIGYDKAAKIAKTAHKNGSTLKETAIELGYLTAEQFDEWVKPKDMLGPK
p53null 32C kill = p53 null cell cytotoxicity, permissive temperature | H1299-neo p53 null cells, ATP luminescence, 24 h, 32C | 0.62% of 55,000 active | AID 903 | Potency, µM (highest dose often 46.1 µM), most hits filed as cytotoxic; note: nearly all actives have a fitted effect of over 55% in size
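H1299-neo, 600 cells/well; overnight 37C; cpd up to 46 uM, 24 h at 32C; ATPlite luminescence after 20 min RT; normalized to DMSO (0%) and tamoxifen 100 uM (100% kill); Hill-fit AC50.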
p53null 39C tox = p53 null cell cytotoxicity, nonpermissive temperature | H1299 p53-null (neo) cells, 39C, ATPlite viability, 24 h | 0.97% of 55,000 active | AID 904 | Potency, µM (doses to about 46.1 µM), actives largely listed as cytotoxic; note: nearly all actives have a fitted effect of over 50% in size
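Following overnight plating at 37C (600 cells/well), H1299-neo or H1299-p53A138V cells are dosed up to 46 uM. Incubation lasts 24 hr at 39C before ATP detection.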
Large screens that a line does not name were inactive. Calls come from the whole dose curve; as a rule, active = well fitted curve in the direction sought with a large enough effect; inconclusive = small, poorly fitted or top-dose-only effect, or another doubt; inactive = no such curve, though single readings can be large; an effect the other way counts as inactive or inconclusive.

COc1ccc(-c2nc(SCC(=O)Nc3ccc4c(c3)OCCO4)c(-c3ccccc3)[nH]2)cc1	FH mod inconclusive
O=c1[nH]c(=S)[nH]c(-c2ccccc2)c1Cc1c(O)ccc2ccccc12	FH mod 20µM (no result: p53null 32C kill, p53null 39C tox)
C[N+]1(C)[C@@H]2CC[C@H]1CC(OC(=O)C(O)c1ccccc1)C2 (stereo partly specified)	none (no result: p53null 32C kill, p53null 39C tox)
CCC(=O)C1=C(c2ccc(F)cc2)N(C(=O)CC)n2cnnc2S1	none
CCc1ccc(S(=O)(=O)Nc2cccc(-c3ccc(N4CCC(C)CC4)nn3)c2)s1	p53null 32C kill 10µM, p53null 39C tox 13µM (no result: FH mod)
Cc1ccccc1-c1nnc(SCC(=O)N(C)c2ccccc2)o1	none
C=C1C(=O)O[C@@H]2[C@H]1CC(=O)[C@H](C)[C@@](O)(C(=O)/C=C/C)[C@H]2OC(=O)C(C)CC (stereo partly specified)	none (no result: p53null 32C kill, p53null 39C tox)
CC(O)=C(C#N)C(=O)Nc1ccc(C(F)(F)F)cc1	none (no result: p53null 32C kill, p53null 39C tox)
CCOc1cc2ncc(C#N)c(Nc3ccc(OCc4ccccn4)c(Cl)c3)c2cc1NC(=O)C=CCN(C)C	none (no result: p53null 32C kill, p53null 39C tox)
O=C(Nc1c(Cl)cccc1Cl)c1cc(-c2cccc(O)c2)on1	p53null 39C tox 13µM (no result: FH mod)
Cn1c(C(=O)NCCc2ccccc2)cc2sc(Cl)cc21	p53null 32C kill 11µM, p53null 39C tox 7.9µM
CN(C)CCN1C(=O)c2cccc3cc(N)cc(c23)C1=O	none (no result: p53null 32C kill, p53null 39C tox)
COc1ccc(/C=C(\C#N)C(=O)Nc2cccnc2)cc1	none (no result: FH mod, p53null 39C tox)
COc1ccc(S(=O)(=O)Nc2cccc(-c3ccc(N4CCCCC4)nn3)c2)cc1F	p53null 32C kill 13µM, p53null 39C tox 20µM (no result: FH mod)
O=C(Nc1cccc(Cl)c1)c1cnc[nH]1	none
CC1CCN(S(=O)(=O)c2ccc3nc(Nc4ccc(C#N)cc4)ccc3c2)CC1	FH mod inconclusive
O=C(Nc1c(Cl)cccc1Cl)c1cc(-c2ccc3c(c2)OCO3)on1	none (no result: FH mod)
O=C(NC1CCCCC1)c1ccc(Cn2c(SCc3ccccc3F)nc3cccnc32)cc1	none
O=C(NCc1ccccc1)[C@H](Cc1ccccc1)NC(=O)[C@@H]1O[C@@H]1C(=O)NCCc1ccc(O)cc1	none (no result: p53null 32C kill, p53null 39C tox)
COc1cc(C2Oc3c(OC)cc(/C=C/C(=O)OC4CC(O)(C(=O)O)CC(O)C4O)cc3C2CO)ccc1O (stereo unspecified)	none (no result: p53null 32C kill, p53null 39C tox)
COc1ccc(N(CC(=O)N2CCN(c3cccc(Cl)c3)CC2)S(=O)(=O)c2c(C)noc2C)cc1	p53null 39C tox 10µM
O=C(CSc1nnc(-c2ccccc2Cl)o1)Nc1ccc2c(c1)OCCO2	none (no result: FH mod)
CCOc1ccccc1NC(=O)CSc1nnc2[nH]c(=O)cc(-c3ccccc3)n12	FH mod inconclusive, p53null 32C kill inconclusive
Cc1ccc(N(CC(=O)N2CCN(c3cccc(Cl)c3)CC2)S(=O)(=O)c2c(C)noc2C)cc1	none
C[C@@H]1C(=O)O[C@H]2CC34[C@H]5C[C@@H](C(C)(C)C)C36[C@H](OC(=O)[C@@H]6O)O[C@@]4(C(=O)O5)[C@]21O (stereo partly specified)	none (no result: p53null 32C kill, p53null 39C tox)
COc1ccc(NC(=O)c2cnc[nH]2)cc1	p53null 32C kill 18µM, p53null 39C tox 7.9µM
CN1N=C(N)c2cn([C@@H]3O[C@H](COP(=O)(O)O)[C@@H](O)[C@@H]3O)c3ncnc1c23	none (no result: p53null 32C kill, p53null 39C tox)
Cc1nc2c(C(=O)NCc3ccccc3Cl)c[nH]n2c(=O)c1Cc1cccc(Cl)c1	p53null 32C kill inconclusive, p53null 39C tox inconclusive
NS(=O)(=O)c1cccc2c1c([N+](=O)[O-])cc1nc(O)c(O)nc12	FH mod 18µM (no result: p53null 32C kill, p53null 39C tox)
Cc1ccc(CNC(=O)c2c[nH]n3c(=O)c(Cc4ccc(F)cc4Cl)c(C)nc23)cc1	FH mod inconclusive
O=c1cc(N2CCOCC2)oc2c(-c3cccc4c3sc3ccccc34)cccc12	none (no result: p53null 32C kill, p53null 39C tox)
Cc1ccc(CSc2nc3cccnc3n2Cc2ccc(C(=O)NC3CCCCC3)cc2)cc1	FH mod inconclusive, p53null 32C kill 13µM, p53null 39C tox 11µM
Cc1c(Cl)cccc1S(=O)(=O)Nc1nc(NCCc2ccccc2)nc2c1CN(Cc1ccccc1)CC2	none (no result: p53null 32C kill, p53null 39C tox)
Cc1ccccc1CCNC(=O)c1ccc2c(c1)nc1n2CCCCC1	p53null 32C kill 2µM, p53null 39C tox 1.3µM
CC(C)(C)c1ccc(/C=C/C(=O)Nc2ccc(S(N)(=O)=O)cc2)cc1	p53null 32C kill 25µM, p53null 39C tox inconclusive
Cc1cc(Nc2cccc(C(F)(F)F)c2)nc2ccc(NC(=O)c3cccc(Cl)c3)cc12	p53null 39C tox 13µM
CN1CCN(CCCNc2ncc(Cl)c(-c3cc4c(C(=O)NC5CC5)cccc4s3)n2)CC1	none (no result: p53null 32C kill, p53null 39C tox)
CCN1CCN(c2cc(C)c3cc(NC(=O)/C=C/c4cccc(Cl)c4)ccc3n2)CC1	FH mod inconclusive, p53null 32C kill inconclusive, p53null 39C tox 16µM
COc1cccc(/C=C/C(=O)Nc2ccc3nc(N4CCN(C)CC4)cc(C)c3c2)c1OC	p53null 32C kill inconclusive, p53null 39C tox 20µM
Cc1ccc(-c2cc(-c3ccccc3)no2)c(O)c1	p53null 32C kill 7.9µM (no result: FH mod, p53null 39C tox)
COc1cc(=C2C=c3ccccc3=N2)[nH]c1=Cc1[nH]c(C)cc1C	none (no result: p53null 32C kill, p53null 39C tox)
Cc1ccc(S(=O)(=O)NCCc2nnc3ccc(SCc4ccccc4C)nn23)cc1	p53null 39C tox 16µM
Cc1ccc(NC(=O)CSc2ncc(-c3ccccc3)[nH]2)cc1	none
CCCOCc1cc(CN2CCN(c3ccccc3OC)CC2)c(O)c2ncccc12	FH mod inconclusive, p53null 32C kill 16µM, p53null 39C tox 3.2µM
Nc1ncnc2c1c(COc1cccc(Cl)c1)nn2C1CCOCC1	none (no result: p53null 32C kill, p53null 39C tox)
CC(=O)OCC1=C[C@H](O)[C@@H]2C(C(=O)O)=CO[C@@H](O[C@@H]3O[C@H](CO)[C@@H](O)[C@H](O)[C@H]3O)[C@H]12	none (no result: p53null 32C kill, p53null 39C tox)
COc1ccc(OC)c(NC(=O)Nc2cccc(OCc3cc(=O)n4cc(C)ccc4n3)c2)c1	p53null 32C kill 10µM, p53null 39C tox inconclusive
CCN1CCN(c2cc(C)c3cc(NC(=O)/C=C/c4cccc(OC)c4OC)ccc3n2)CC1	p53null 39C tox inconclusive
COC(=O)Cc1cc2c(c([N+](=O)[O-])c1)N(C(=O)CC[C@H](N)C(=O)O)CC2	none (no result: p53null 32C kill, p53null 39C tox)
COc1cc(OC)cc(C(=O)Nc2cc(-c3nc4ccccc4[nH]3)ccc2C)c1	none
O=C(O)Cn1cnnn1	none (no result: p53null 32C kill, p53null 39C tox)
CCCCCCOC(=O)NC(=N)c1ccc(NCc2nc3cc(C(=O)N(CCC(=O)OCC)c4ccccn4)ccc3n2C)cc1	none (no result: p53null 32C kill, p53null 39C tox)
COc1ccc(OC)c(S(=O)(=O)Nc2cccc(-c3ccc(N4CCCCC4)nn3)c2)c1	none (no result: FH mod)
CCOCc1cc(CN2CCN(c3cccc(C(F)(F)F)c3)CC2)c(O)c2ncccc12	p53null 32C kill inconclusive, p53null 39C tox inconclusive
Cn1cnc(=N)c2[nH]cnc21	none (no result: p53null 32C kill, p53null 39C tox)
Cc1ccc(C)c(CSc2ccc3nnc(CCNS(=O)(=O)c4ccccc4)n3n2)c1	none
O=[N+]([O-])c1cccc2c(Br)[nH]nc12	none (no result: p53null 32C kill, p53null 39C tox)
COc1ccc2c(c1)Cc1sc(NC(=O)c3cccc(Cl)c3)nc1-2	p53null 32C kill 16µM
CC1=C(CO)C2(C)CCCC(C)(C)C2C(O)C1O (stereo unspecified)	none (no result: p53null 32C kill, p53null 39C tox)
C/C(=C\CCC(C)(O)c1ccc(C)cc1)C(=O)O (stereo unspecified)	none (no result: p53null 32C kill, p53null 39C tox)

Compound activity: PubChem, National Center for Advancing Translational Sciences (NCATS)
